Screening data as filed in PubChem.
Giardia FBPA inh: Giardia lamblia aldolase inhibition; A8B2U2; purified Giardia FBPA; Potency, µM (highest dose often 59.6 µM), without a hit: top-dose activity, negative = inhibition, actives largely listed as inhibitors; 0.71% of 290,000 active; further: potency means the concentration at half of the fitted maximal effect; nearly all actives have a fitted effect of over 55% in size
Target sequence (A8B2U2 whole entry, looked up): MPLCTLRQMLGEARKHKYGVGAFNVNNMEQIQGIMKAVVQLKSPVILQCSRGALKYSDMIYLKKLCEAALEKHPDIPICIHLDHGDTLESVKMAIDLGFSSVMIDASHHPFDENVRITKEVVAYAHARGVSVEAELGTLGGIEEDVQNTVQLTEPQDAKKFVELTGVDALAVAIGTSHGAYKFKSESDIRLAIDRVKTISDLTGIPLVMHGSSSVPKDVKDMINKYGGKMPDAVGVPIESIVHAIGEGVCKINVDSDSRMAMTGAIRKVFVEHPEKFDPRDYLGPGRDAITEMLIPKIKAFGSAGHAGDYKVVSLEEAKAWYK
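40 nM FBPA preincubated 10 min at RT with compound (up to 57.5 uM final), then substrate plus GAPDH/TPI/NAD/arsenate coupling and diaphorase/resazurin added. Fluorescence read after 20 min at RT, 525/598 nm.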
HCMV antiviral: blocks human cytomegalovirus replication; HFF cells, HCMV-luciferase reporter, 72 h; hits give low values; activity change, negative = inhibition, % at 57.5 µM; 4.5% of 410,000 active; in the data active means activity change below about -60%; inconclusive means no clear call, values can overlap the other calls; inactive means above about -39%
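Human foreskin fibroblasts infected with luciferase-reporter HCMV at MOI 1 PFU/cell, compounds at two doses. Luciferase measured 72 h post infection; normalized to buffer-only basal and Salinomycin (10uM) controls.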
FMDV inh: blocks foot and mouth disease virus. Potency, µM (highest dose often 57.9 µM), without a hit: top-dose activity change, negative = inhibition, most hits filed as inhibitors. AID 1159524. FMDV antiviral cell-based qHTS. 1.2% of 410,000 active; calls by dose curve; tested in HEK293T cells; further: read-out not given here; potency means the concentration at half of the fitted maximal effect; nearly all actives have a fitted effect of over 45% in size
VACV mCherry inh: inhibitors of vaccinia virus infection (mCherry reporter signal) | Potency, µM (doses to about 36.5 µM), without a hit: at the highest dose activity change, negative = inhibition, most hits filed as inhibitors | 0.63% of 310,000 active | AID 720579 | Vaccinia virus mCherry reporter infection, fluorescence; calls by dose curve; tested in A549 cells; further: potency means the concentration at half of the fitted maximal effect; nearly all actives have a fitted effect of over 35% in size
HCV inhibitor: HCV inhibition; Huh7.5.1 HCVcc-Cre infection, luciferase reporter, 44 h; Potency, µM (series often up to 41.8 µM), inactives show at the highest dose activity change, negative = inhibition, actives largely listed as inhibitors; 3.4% of 340,000 active; further: potency means the concentration at half of the fitted maximal effect
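After 44 h co-culture of compound, cells and HCVcc-Cre (~0.5 moi), substrate is added for 15 min at room temperature and luciferase measured over 15 sec. Cells were seeded at 1,000/well and pre-cultured 4 h.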
VACV Venus inh: inhibitors of vaccinia virus (Venus reporter); Vaccinia virus Venus reporter expression, fluorescence; Potency, µM (series often up to 36.5 µM), inactives show at the top dose activity change, negative = inhibition, usual class: inhibitors; 0.46% of 330,000 active; calls by dose curve; tested in A549 cells; further: potency means the concentration at half of the fitted maximal effect; nearly all actives have a fitted effect of over 30% in size
Active calls of the source: *; i = inactive; ? = inconclusive; / = no result shown; + = active, no number; [ ] = dose if it differs, or a comment. The list is not random: actives were taken first. Their share in the collection is about 7.5%. Unless noted, the call rests on the fitted dose curve; in most records, active means well fitted curve in the direction sought with a large enough effect; inconclusive means small, poorly fitted or top-dose-only effect, or another doubt; inactive means no such curve, though single readings can be large; an effect the other way counts as inactive or inconclusive. On the % scale 0 is the no-effect control and ±100 the full control effect.

SMILES	Giardia FBPA inh	HCMV antiviral	FMDV inh	VACV mCherry inh	HCV inhibitor	VACV Venus inh
CC(C)SCC(=O)Nc1ncc2c(n1)-c1ccccc1CC2	-29%	-64*	8%	-28%	?	-11%
CCOc1ccc(N(Cc2cc3cc(OC)ccc3[nH]c2=O)C(=O)C2CCCO2)cc1 (stereo not given)	-8%	5	-26%	/	13%	-11%
COc1ccc(/C(=N/Nc2ncnc3ccccc23)C(=O)O)cc1	?	87	58%	10µM*	3%	-26%
COc1cccc(CNC(=O)C2CCC(CNc3nc(=S)[nH]c4ccccc34)CC2)c1 (stereo not given)	4%	14	-11%	-25%	2µM*	-10%
COc1ccc(OC)c2sc(NC(=O)CCS(=O)(=O)c3ccccc3)nc12	/	20	-10%	-8%	?	?
NC(=O)c1ccccc1OCC(=O)N1CCCC1c1ccc2c(c1)OCCCO2 (stereo not given)	/	-14	-13%	-14%	-12%	-7%
O=C(NCc1ccc2c(c1)OCO2)C(=O)NCC1OCCCN1S(=O)(=O)c1cc(F)ccc1F (stereo not given)	/	14	-16%	-7%	/	-13%
CN(C)S(=O)(=O)c1cccc(NC(=S)N/N=C/c2cc(Br)ccc2O)c1	18%	-98*	?	?	-22%	?
O=C(NCc1cccnc1)c1ccc(COc2ccc(Cl)cc2)cc1	-10%	-86*	-7%	/	?	/
S=C(NCCc1ccccc1)NCCc1ccccc1	0%	99	64%	-19%	-5%	-11%
O=C(NNC(=O)c1cccc2ccccc12)c1ccc(Br)cc1	/	-24	31%	-16%	14%	-13%
COc1ccc(C(=O)NC2CCCc3ccccc32)cc1 (stereo not given)	-18%	-70*	21%	-23%	-9%	-4%
O=C(Nc1ccc(C(F)(F)F)cc1)c1cccnc1N1CCOCC1	-5%	-12	-9%	/	1%	/
COc1ccc(-n2c(/C=C/c3ccc4c(c3)OCO4)nc3ccccc3c2=O)cc1	0%	-84*	?	i	?	-17%
C[C@@H](NS(=O)(=O)c1c(F)cccc1F)c1ccccc1	/	-22	/	/	/	/
CC(=O)c1ccc(N2CCN(S(=O)(=O)c3ccc4c(c3)CC(C)N4C(=O)C3CC3)CC2)cc1 (stereo not given)	/	-14	?	/	3.5µM*	/
COc1ccc(NC(=O)c2c(NC(=O)CNCC(C)C)sc3c2CCC3)c(OC)c1	0%	-4	-30%	i	10µM*	-19%
COc1ccc(-n2nnnc2C(CCc2ccccc2)N2CCC(n3c(=O)[nH]c4ccccc43)CC2)cc1 (stereo not given)	/	-95*	28µM*	?	/	?
CC[C@H]1CN2CCC1C[C@H]2[C@H](O)c1ccnc2ccc(OC)cc12 (stereo not given in full)	/	-68*	-26%	-14%	3%	-8%
CN(C)CCCO[C@H]1C([C@H](O)CO)O[C@@H]2OC(C)(C)O[C@@H]21 (stereo not given in full)	-3%	/	/	/	/	/
CN(C)C=Nc1ncc2c3ccccc3n(Cc3ccccc3)c2c1C#N	4%	-28	-14%	/	0%	5%
CN1C(=O)c2c(sc3c2CC(C)(C)SC3)N2CCN=C12	-12%	-5	?	-9%	11µM*	0%
CCc1cccc(CC)c1NC(=S)NCCc1c(C)[nH]c2ccccc12	-9%	-71*	16%	10µM*	?	?
Cc1ccc(Cl)cc1NC(=O)c1cnn2c1NC(c1ccco1)CC2C(F)(F)F (stereo not given)	-9%	?	?	/	25µM*	/
Cc1ccc(C(=O)c2ccccc2C(=O)OCC(=O)NCCc2ccccc2)cc1	-19%	-67*	0%	-11%	-28%	-29%
SMILES	Giardia FBPA inh	HCMV antiviral	FMDV inh	VACV mCherry inh	HCV inhibitor	VACV Venus inh
COc1ccc(N(Cc2cc3ccccc3[nH]c2=O)C(=O)C2CCCO2)cc1 (stereo not given)	1%	-65*	-25%	/	7%	-11%
c1ccc2c(c1)ccc1ccccc12	/	?	2%	i	2%	-9%
Cc1nc(NC(=O)c2ccco2)sc1-c1csc(Nc2ccc(Cl)cc2Cl)n1	1%	-77*	-23%	-23%	?	?
O=c1c(C=Nc2ccc(Oc3ccccc3)cc2)c[nH]n1-c1cccc(Cl)n1	-3%	-65*	-25%	-8%	16%	-9%
COc1ccc(C(=O)C2CCCN(Cc3cccn3-c3nccs3)C2)cc1OC (stereo not given)	3%	-19	?	/	?	/
Nc1nnc(P(c2ccccc2)c2ccccc2)s1	3%	-64*	-14%	/	8%	/
O=C(Cc1cccc(NC(=O)C2CCCN(C(=O)CCc3ccccc3)C2)c1)Nc1ccc(C(=O)N2CCCCC2)cc1 (stereo not given)	/	-7	-16%	?	?	?
Cn1c(=O)[nH]c(=O)c2c1nc(Sc1nc3ccccc3s1)n2Cc1ccccc1	0%	2	?	/	?	4µM*
O=C(c1coc(=O)c(Br)c1)N1CCCc2ccccc21	?	-75*	1%	-17%	-27%	-12%
COc1ccc2nc(C)cc(N/N=C/c3ccccc3)c2c1	/	/	-4%	14µM*	10µM*	?
Cc1cc(C)c(S(=O)(=O)N2CCCOC2CNC(=O)C(=O)NCCc2c[nH]c3ccccc23)c(C)c1 (stereo not given)	-6%	-82*	?	-23%	?	?
Cc1ccc(CN2CCN(C3CCN(C(=O)Nc4ccc(C)cc4Cl)CC3)C(=O)C2=O)cc1	/	2	-9%	-9%	/	-11%
O=C1C(c2ccccc2)=[N+]([O-])c2ccccc21	/	26	?	-24%	10µM*	-21%
Cn1nc(-c2ccc(Cl)cc2)nc2c(=O)n(C)c(=O)nc1-2	-27%	/	/	2µM*	/	2µM*
CC1=C(c2ccc(Cl)cc2)S(=O)(=O)N=C1N1CCC(C(=O)NCCc2ccco2)CC1	/	-4	-13%	-6%	/	0%
Cc1ccc(NC(=O)Cc2ccc(-n3c(C)nc4cccnc43)cc2)c(Cl)c1	/	+	16µM*	-12%	/	?
CC(C)(C)OC(=O)C[C@@H]1C/C=C\C[C@H](CC(=O)N(CCO)Cc2ccccc2)C(=O)N[C@H](Cc2ccccc2)COC1=O	/	20	-9%	i	-25%	-17%
CCc1cc(=O)oc2cc(C)cc(OCC(=O)NC(Cc3c[nH]c4ccc(O)cc34)C(=O)O)c12 (stereo not given)	-11%	6	-18%	-1%	-1%	3%
CC(=O)N1CCc2cc(S(=O)(=O)N3c4ccccc4CC3C)ccc21 (stereo not given)	7%	-77*	/	?	?	-24%
CC(=O)NC(Cc1ccc(O)cc1)C(=O)NCC(N)C(=O)c1ccccc1 (stereo not given)	/	/	/	-22%	/	-14%
COc1ccc(CCNS(=O)(=O)CCNC(=O)c2ccc3c(c2)OCO3)cc1	/	-13	11%	-11%	-3%	-11%
Cc1ccc(NC(=O)CCCc2nnc3n(C)c(=O)c4sccc4n23)cc1F	/	-31	1.3µM*	-14%	/	-10%
COC1=CC(=O)OC(c2cccc(C(F)(F)F)c2)C1 (stereo not given)	/	8	0%	i	/	-5%
CC(NCc1ccc(OCc2ccc(Cl)cc2)cc1)C(O)c1ccccc1 (stereo not given)	-8%	-28	-25%	?	10µM*	?
C[C@H]1CCC/C=C/C2C[C@H](O)C[C@H]2[C@H](O)/C=C/C(=O)O1 (stereo not given in full)	7%	/	-10%[97.4 µM]	-36%[60.7 µM]	/	-45%[60.7 µM]
O=C1C2=C(Nc3ccccc3SC2c2c(F)cccc2Cl)c2ccccc21 (stereo not given)	/	19	-3%	-22%	/	-29%
